Results published in PubChem BioAssay (NCI).
This is part of a sample that, as a whole, favours compounds with a hit. Of some 79,000 tested, about 15% had one in any assay. Calls of active or inactive are those of the source. Cut-off read from the data, not from the text of the source: active = growth inhibition above about 70%; inactive = the rest.

Assay: NCI Yeast Anticancer Drug Screen. Data for the rad50 strain (AID 155);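 note: 0% = growth of vehicle-only cultures of the same strain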
Conditions: S. cerevisiae rad50 strain growth inhibition; at 50.0 µM; stronger effect = higher value
In short: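 Relative growth inhibition (compound vs vehicle) was measured in yeast with a defined repair-gene alteration.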

Compound | growth inhibition
CCN(CC)C(=N)N | -11.6% (inactive)
Cc1ccc(-n2nnc(-c3ccc(Cl)c(Cl)c3)n2)cc1 | -30.9% (inactive)
CN(C)C(=O)NC(=S)N(C)C | -4.05% (inactive)
CCOC(=O)C1=CC(C)(C(=O)OCC)Nc2c(nc(N)[nH]c2=O)N1 (stereo not drawn) | -42.5% (inactive)
Cc1cc(Br)c(NC(=O)c2csnn2)c(Br)c1 | -31% (inactive)
COc1ccc(COC(=O)Oc2ccc(Cl)cc2)cc1OC | 93.8% (active)
S=C1Cc2c([nH]c3ccccc23)-c2ccccc2N1 | -11.1% (inactive)
Cc1cc(N(CCC#N)CCC#N)ccc1/C=C/C(=O)Nc1cccc(Cl)c1 | 8.95% (inactive)
O=C(C(=O)N1CCc2ccccc21)c1c[nH]c2ccccc12 | 5.75% (inactive)
Clc1ccc2c(Cl)ncnc2c1I | -2.5% (inactive)
C=CCC12CC(C)OC1=Nc1ccccc1NC2=O (stereo not drawn) | -0.95% (inactive)
O=C1c2ccccc2C(=O)N1N1C(=O)C2C3CCC(O3)C2C1=O (stereo not drawn) | 12.8% (inactive)
CCOC(=O)c1cn(C2OC(COC(=O)c3ccccc3)C(OC(=O)c3ccccc3)C2OC(=O)c2ccccc2)c(=O)nc1N (stereo not drawn) | -1.05% (inactive)
O=[N+]([O-])c1cc(O)ccc1O | 5.4% (inactive)
CC1=CC2N(C=C1)C(c1cccc([N+](=O)[O-])c1)=NON2c1cc(C)ccn1 (stereo not drawn) | 7.05% (inactive)
Oc1c(Cl)c(Cl)c(O)c2ccccc12 | -3.7% (inactive)
CCOC(=O)c1c(-c2ccccc2)c(-c2ccccc2)cn1C | 18.3% (inactive)
C1#CCSCC#CCSC1 | 14.2% (inactive)
